Twelve molecules from PubChem BioAssay can be followed below.

SMILES strings stand for the structures. Activity calls are given as the source filed them. Unless noted, no rule for the calls is given here.

Experiment [1] has as its system XIP peptide (Xip251-270) binding. As to the kind of experiment: small-molecule binders of XIP peptide, primary screen, biochemical, small-molecule microarray, fluorescence 635/667 nm, 0.1 µg/mL protein (AID 1182). To be noted: fluorescent protein binding, 635 nm, higher = more signal, called active from +8 up or from −8 down.
Another experiment concerns XIP peptide (Xip251-270). As to the kind of experiment: small-molecule binders of XIP peptide, primary screen, biochemical, small-molecule microarray, fluorescence 635/667 nm, 0.5 µg/mL protein (AID 1183). The settings on record: small-molecule microarray binding, fluorescence 635 nm; higher = more signal.
Experiment [2] is described as follows: Plasmodium falciparum growth inhibition, primary screen, strain 3D7, DAPI fluorescence, 100 nL (AID 1184).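 Also: parasites grown inside human red blood cells in medium with human serum.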 The settings on record: P. falciparum 3D7 growth, 3 d, higher = more signal.
For experiment [3], the target named is Homeobox protein Hox-A13 (Mus musculus) (UniProt Q62424). As to the kind of experiment: inhibitors of HoxA13-DNA binding, primary screen, biochemical, fluorescence polarization, labeled oligonucleotide (AID 1185). To be noted: 15 min, higher = more signal, called active from +8 up or from −8 down. For orientation: In fluorescence polarisation assays a small probe gives low polarisation when free and higher when bound to something large.
Chain of Homeobox protein Hox-A13 (Mus musculus) (Q62424 whole entry, looked up): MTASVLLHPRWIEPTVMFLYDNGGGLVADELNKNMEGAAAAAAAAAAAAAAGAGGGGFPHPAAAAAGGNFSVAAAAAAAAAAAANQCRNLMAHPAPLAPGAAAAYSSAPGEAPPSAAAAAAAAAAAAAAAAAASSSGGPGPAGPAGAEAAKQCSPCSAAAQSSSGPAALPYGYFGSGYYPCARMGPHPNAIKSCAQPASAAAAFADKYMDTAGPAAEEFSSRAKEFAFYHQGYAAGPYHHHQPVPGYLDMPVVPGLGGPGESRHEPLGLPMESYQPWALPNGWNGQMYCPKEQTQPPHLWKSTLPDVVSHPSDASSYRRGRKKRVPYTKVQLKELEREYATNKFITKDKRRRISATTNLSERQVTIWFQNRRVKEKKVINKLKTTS

Experiment [4] in a line: inhibitors of hydroxyurea-induced Chk1 phosphorylation, primary screen, imaging, HeLa, phospho-Chk1 antibody, percent positive cells (AID 1186). The settings on record: hydroxyurea-induced phospho-Chk1 immunofluorescence imaging, higher = more signal.
Experiment [5] in a line: inhibitors of hydroxyurea-induced Chk1 phosphorylation, primary screen, imaging, HeLa, phospho-Chk1 nuclear intensity (AID 1187). The settings on record: hydroxyurea-induced phospho-Chk1 immunofluorescence imaging, higher = more signal.

`CN1C(=O)[C@@]2(CCC(=O)OC(C)(C)C)N=C(c3ccc(OCCCO)cc3)O[C@H]2c2ccccc21`: the composite z-score in experiment [1] was 0.0792 (inactive); in the experiment on XIP peptide (Xip251-270) it was 0.576. Also, the z-score is -2.1 in experiment [2], -4.88 (inactive) in experiment [3], -0.414 (inactive) in experiment [4] and -0.261 (inactive) in experiment [5].
Regarding `N#Cc1ccc(NN2C(C(O)c3cc(C(F)(F)F)cc(C(F)(F)F)c3)C=CC3C(=O)N(c4ccccc4)C(=O)C32)cc1` (configuration not stated), the composite z-score in experiment [1] was 1.67 (inactive); in the experiment with XIP peptide (Xip251-270), 0.479. The z-score is -0.496 in experiment [2], -1.5 (inactive) in experiment [3], 0.245 (inactive) in experiment [4] and -0.0521 (inactive) in experiment [5].
As to `CC(C)NC(=O)[C@@]1(c2ccc([N+](=O)[O-])cc2)CC(=O)N(CC23CC4CC(CC(C4)C2)C3)[C@@H]1c1ccc(CO)cc1I`, the composite z-score in experiment [1] is 0.805 (inactive); in the experiment with XIP peptide (Xip251-270), 0.704. The z-score was -0.705 in experiment [2], -3.26 (inactive) in experiment [3], -0.122 (inactive) in experiment [4] and 1.16 (inactive) in experiment [5].
For `CC(C)(C)N1CC=CC23O[C@@H]4C=CCCOC(=O)C4[C@H]2C(=O)N(CCCCCO)[C@@H]3C1=O` (some centres not stated), the composite z-score in experiment [1] is 0.615 (inactive); in the experiment on XIP peptide (Xip251-270) it was 0.12. For the same molecule, the z-score in experiment [2] is 0.519; in experiment [3] it was -4.56 (inactive); in experiment [4], -1.05 (inactive); in experiment [5], -1.13 (inactive).
Consider `CCCNC(=O)[C@@H]1c2ccccc2C(=O)N(c2ccc(C)cn2)[C@H]1c1ccc(CO)cc1`, for which the composite z-score in experiment [1] is -0.239 (inactive); in the experiment on XIP peptide (Xip251-270), -0.314. Further, the z-score in experiment [2] is 0.167; in experiment [3] it was -2.4 (inactive); in experiment [4] it was 0.929 (inactive); in experiment [5], 0.52 (inactive).
`COc1ccc([Si](C)(C)[C@@H]2[C@@H](CC(=O)N3CCC[C@H]3CO)O[C@]3(C(=O)N(Cc4cccc(N5CCC5=O)c4)c4ccccc43)[C@H]2C)cc1`: the composite z-score in experiment [1] was 1.07 (inactive); in the experiment on XIP peptide (Xip251-270) it was 0.824. Also, the z-score in experiment [2] is -0.744; in experiment [3], -2.64 (inactive); in experiment [4] it was -0.532 (inactive); in experiment [5], 0.535 (inactive).
With `CN1C(=O)C2C=CC(C(O)c3ccc(Br)cc3)N(N(c3ccccc3)c3ccccc3)C2C1=O` (configuration not stated), the composite z-score is 0.654 (inactive) in experiment [1] and 0.266 in the experiment on XIP peptide (Xip251-270). Besides, the z-score in experiment [2] is -0.233; in experiment [3], -0.704 (inactive); in experiment [4] it was 0.63 (inactive); in experiment [5], 0.0215 (inactive).
As for `COC(=O)[C@@]1(Cc2ccc(OC)cc2)[C@H]2c3cc(C(=O)N4CCCC4)n(Cc4cc(F)c(F)c(F)c4)c3C[C@H]2CN1C(=O)c1ccccc1`, the composite z-score in experiment [1] is 0.902 (inactive); in the experiment on XIP peptide (Xip251-270), 0.604. Besides, the z-score is -1.56 in experiment [2], -2.27 (inactive) in experiment [3], -0.345 (inactive) in experiment [4] and -0.868 (inactive) in experiment [5].
On to `CCN(CC)c1ccc(N2CC=CC34O[C@@H]5/C=C\CCC(C)OC(=O)C5[C@H]3C(=O)N(CCCO)[C@@H]4C2=O)cc1` (some centres not stated), for which the composite z-score in experiment [1] is 0.217 (inactive); in the experiment with XIP peptide (Xip251-270), 0.974. The z-score was -0.0779 in experiment [2], -6.38 (inactive) in experiment [3], 0.0745 (inactive) in experiment [4] and -0.0024 (inactive) in experiment [5].
In the case of `COCCOC(=O)N1C(=O)[C@@]2(c3cc(C#CCNC(N)=O)ccc31)[C@H](c1ccccc1OCCO)N1[C@H](c3ccccc3)[C@H](c3ccccc3)OC(=O)[C@H]1[C@@H]2C(=O)N1CCN(c2ncccn2)CC1`, the composite z-score is 0.521 (inactive) in experiment [1] and 0.787 with XIP peptide (Xip251-270). In addition, the z-score is -2.09 in experiment [2], -0.789 (inactive) in experiment [3], -0.44 (inactive) in experiment [4] and -0.438 (inactive) in experiment [5].
On to `CC(C)(C)OC(=O)CC[C@]1(C(=O)NCc2ccccc2)N=C(c2ccc(OCCCO)cc2)O[C@H]1c1ccccc1`, for which the composite z-score in experiment [1] is 0.124 (inactive); in the experiment with XIP peptide (Xip251-270) it was 0.846. The z-score in experiment [2] is -1.58; in experiment [3], -6.62 (inactive); in experiment [4], -0.179 (inactive); in experiment [5] it was -0.062 (inactive).
Take `COC(=O)[C@@]1(Cc2ccccc2)[C@H]2c3cc(C(=O)N4CCCC4)n(Cc4ccccn4)c3C[C@H]2CN1C(=O)c1ccccc1`: the values for the composite z-score (in experiment [1]; in the experiment on XIP peptide (Xip251-270)) were 0.766 (inactive) and 0.91, respectively. For the same molecule, the z-score in experiment [2] was -1.5; in experiment [3], -6.05 (inactive); in experiment [4], -0.161 (inactive); in experiment [5], -0.295 (inactive).
